Laboratory results as given in article PMC4552634, “A New Set of Chemical Starting Points with Plasmodium falciparum Transmission-Blocking Potential for Antimalarial Drug Discovery” (PLoS ONE, 2015).
Among all 13,000 compounds or so, about 3,200 (25%) showed an effect of 50% or more. The list shows a part of the results.

The molecules below were run on P. falciparum stage V gametocytes. Conditions: 48 h, 5 µM; inhibitor.
Design: BacTiter-Glo ATP luminescence viability of purified stage V gametocytes in 384-well plates, per cent inhibition versus DMSO

Row | Structure (SMILES) | % Inhibition [%]
1 | O=C(NC1CC1)c1ccc(N2CCCCN2CCc2ccccc2)c(C(F)(F)F)c1 [TCMDC-135276] | 0.5792
2 | CC(CN)OCn1cnc2c(N)ncnc21 (stereo not drawn) [TCMDC-137691] | 4.807
3 | Cc1cc(-c2ccc(NC(=O)c3coc4ccc(N5CC(C)N(C)C(C)C5)cc34)cc2C)cc(C)n1 (stereo not drawn) [TCMDC-141310] | -15.05
4 | O=C(CNC1CCCCC1)Nc1cccc(C(=O)Nc2cccc(C(F)(F)F)c2)c1 [TCMDC-123711] | 29.34
5 | Oc1cccc(Nc2ccnc3cc(-c4ccncc4)ccc23)c1 [TCMDC-138292] | 8.476
6 | Cc1ccccc1C(=O)NC(NC(=S)Nc1ccc([N+](=O)[O-])cc1)C(Cl)(Cl)Cl (stereo not drawn) [TCMDC-124151] | -7.269
7 | CCN1CCC(N(Cc2ccc(-c3ccc(C(F)(F)F)cc3)o2)C(=O)Cn2c(CCc3cccc(F)c3F)nc(=O)c3ccccc32)CC1 [TCMDC-141281] | 92.96
8 | CC(C)(C)OC(=O)n1cc(C2CCN(CCCC34CCCc5cccc(c53)NC4=O)CC2)c2ccncc21 (stereo not drawn) [TCMDC-140392] | 2.693
9 | O=C(Nc1ccc(C(=O)OCC2CCCN3CCCCC23)cc1)c1ccc([N+](=O)[O-])cc1 (stereo not drawn) [TCMDC-124028] | -7.885
10 | CCC(C)NC(=O)Nc1cccc(-c2cccc(-c3nc4c(C)cccc4[nH]3)c2)c1 (stereo not drawn) [TCMDC-133239] | 36.1
11 | CCCCN(CCCC)CCNC(=O)c1cc(OC(F)(F)F)ccc1O [TCMDC-141130] | -10.84
12 | CCCN(CCC)CCOc1ccc(C(O)(C#CC(O)(c2ccc(OCCN(CCC)CCC)cc2)c2cccc(Cl)c2)c2cccc(Cl)c2)cc1 (stereo not drawn) [TCMDC-137200] | 105.4
13 | N#Cc1ccc(CN2CCC(NC(=O)c3ccc(-c4nnc(-c5cccc6ccccc56)o4)cc3)CC2)cc1 [TCMDC-136131] | 6.646
14 | COc1ccc2nccc([C@@H](O)CN3CCC(NCCOc4cc(C(F)(F)F)ccc4F)CC3)c2c1 [TCMDC-140658] | 14.45
15 | C=C(C)COc1ccc(-c2n[nH]c(C(F)(F)F)c2-c2ccccc2OC)c(O)c1 [TCMDC-124477] | 8.317
16 | Cn1nc(-c2ccc(S(=O)(=O)N3CCC(CN4CCC(c5c[nH]c6ccccc56)CC4)CC3)s2)cc1C(F)(F)F [TCMDC-140171] | 114.8
17 | CCc1ccc(C2CCN(CCCCNC(=O)c3ccc(NC(=O)c4ccc(Cl)cc4)cc3)CC2)c(OCC(=O)OC)c1 [TCMDC-138707] | 40.9
18 | O=C(NC1CCC(CCN2CCc3ccc(-c4cnccn4)cc3CC2)CC1)c1cccc(-n2cccn2)c1 (stereo not drawn) [TCMDC-140329] | 67.17
19 | C=C(C)C1CC=C(CN2CCCC(n3ccc4cc(NC(=O)c5ccco5)ccc43)CC2)CC1 (stereo not drawn) [TCMDC-135090] | -20.08
20 | S=C(NN=Cc1ccccn1)Nc1ccc2c(c1)OCCO2 [TCMDC-132009] | 95.93
21 | CC(C)c1ccc(CN(C)CCCCNC(=O)c2ccc(NC(=O)c3ccc(Cl)cc3)cc2)cc1 [TCMDC-138505] | 20.72

Row | Structure (SMILES) | % Inhibition [%]
22 | COc1cccc2cc(C(=O)N[C@@H](CC(C)C)C(=O)N[C@H](/C=N/N3C(=O)CN(Cc4ccccc4)C3=O)CCc3ccccc3)oc12 [TCMDC-136198] | -10.77
23 | CC(C(=O)OCCOCn1cnc2c(=O)[nH]c(N)nc21)N(C)C(=O)OC(C)(C)C (stereo not drawn) [TCMDC-137343] | 21.46
24 | O=C(Nc1cc(Cl)c(Cl)cc1NC(=O)c1cccc(-c2ccccc2)c1O)c1cccc(-c2ccccc2)c1O [TCMDC-139548] | 45.99
25 | O=C(Cn1c(CCc2cccc(F)c2F)nc(=O)c2ccccc21)N(CCN1CCCCC1)Cc1ccc(-c2ccc(C(F)(F)F)cc2)cc1 [TCMDC-141088] | 27.65
26 | COc1ccc2nccc([C@@H](O)CN3CCC(c4cc(-c5ccc(Cl)cc5)n[nH]4)CC3)c2n1 [TCMDC-141436] | 81.16
27 | CN1C(=O)OC[C@@H]1Cc1ccc2[nH]cc(C3=CCN(Cc4ccccc4)CC3)c2c1 [TCMDC-137790] | 15.2
28 | NC1CCCN(Cc2ccc(-c3ccc(-c4nc5ccc(F)cc5[nH]4)s3)cc2)C1 (stereo not drawn) [TCMDC-133856] | 57.48
29 | COc1cc(C(C)C)ccc1N1CCN(CCCCNC(=O)c2ccc(NC(=O)c3ccc(Cl)cc3)cc2)CC1 [TCMDC-138518] | -18.1
30 | O=C(Nc1ccc(OC2CCN(Cc3ccc(F)cc3)C2)cc1)c1cccs1 (stereo not drawn) [TCMDC-133753] | 15.26
31 | Cc1cccc2[nH]c(-c3ccc(-c4cccc(NC(=O)Nc5ccccc5)c4)cc3)nc12 [TCMDC-133155] | 0.6364
32 | CC(C)NCc1cccc(-c2ccc(-c3nc4ccccc4[nH]3)cc2)c1 [TCMDC-132746] | 23.3
33 | CS(=O)(=O)n1c(CN2CCN(c3ncc(C(F)(F)F)cc3Cl)CC2)nc2ccccc21 [TCMDC-134291] | 88.45
34 | Cn1nc(-c2ccc(NC(=O)Nc3cc(C(F)(F)F)ccc3F)cc2)c2cnc(NCCCCN3CCCC3)nc21 [TCMDC-141585] | 81.15
35 | CN1CCc2cc(NC(=O)c3cc4ccccc4s3)cc(-c3ccccc3)c2CC1 [TCMDC-141733] | 18.19
36 | CC(C)(C)OC(=O)NCc1ccc(Nc2nnc(-c3ccc(OCC(=O)NCc4ccc(C(C)(C)C)cc4)c([N+](=O)[O-])c3)o2)cc1 [TCMDC-134991] | 114.3
37 | O=C(Nc1ccc(Br)c(C(F)(F)F)c1)c1cccc([N+](=O)[O-])c1 [TCMDC-123520] | -21.49
38 | CC(C)C1C(O)=C(c2ccc3ccccc3c2)C(=O)N1Cc1ccsc1 (stereo not drawn) [TCMDC-141810] | 16.73
39 | Cc1nn(-c2ccccc2)c2c1C(c1ccc(C(C)C)cc1)N1C(=N2)N(Cc2ccccc2)c2ccccc21 (stereo not drawn) [TCMDC-123903] | -90.94
40 | CC[C@H]1CN2CC[C@@H]1C[C@H]2[C@H](O)c1cc(N2CCC(C)CC2)nc2ccc(OC)cc12 [TCMDC-141419] | 96.92
41 | COc1cc(Cc2cnc(N)nc2N)cc(OCCCCc2ccc([N+](=O)[O-])cc2)c1OC [TCMDC-137901] | 2.332
42 | CCN1CCN(CCCNc2ccnc3cc(Cl)ccc23)CC1 [TCMDC-137588] | 6.527

Row | Structure (SMILES) | % Inhibition [%]
43 | CCNC(=O)Nc1ccc(-c2ccc(-c3nc4cccc(C)c4[nH]3)s2)cc1 [TCMDC-133170] | 11.61
44 | C=CCC1OC(=O)c2cc(OC)cc(OC)c21 (stereo not drawn) [TCMDC-138677] | 106
45 | CN(C)CCCOc1ccc(CN2CC[C@H](NC(=O)c3ccc(Cl)c(Cl)c3)C2)cc1Cl [TCMDC-140272] | 19.07
46 | CN1CCN(Cc2cc(NC(=O)c3ccc(-c4ccc(Cl)cc4Cl)cc3)ccc2-c2ccccc2)CC1 [TCMDC-138839] | 21.61
47 | C=CC[C@@H](C(=O)OCC)[C@@H]1[C@@H](N(CC=C)C(=O)OC(C)(C)C)CCN1C(=O)OCc1ccccc1 [TCMDC-132035] | 7.25
48 | CNc1ccc(CNCc2cccc(-c3ccc(-c4nc5cccc(C)c5[nH]4)s3)c2)cc1.O=C(O)C(F)(F)F [TCMDC-132983] | 78.71
49 | N#Cc1ccccc1Sc1ccccc1C(=O)Nc1ccc2ccccc2n1 [TCMDC-125464] | 33.3
50 | Cc1cccc2[nH]c(-c3ccc(-c4cccc(CN5CCN(CCO)CC5)c4)cc3)nc12 [TCMDC-133029] | -7.664
51 | O=S(=O)(NC1CCC(CN2CCC(c3c[nH]c4ccccc34)CC2)CC1)c1ccc(Cl)c(Cl)c1 (stereo not drawn) [TCMDC-140164] | 18.4
52 | Cc1[nH]c(C)c(-c2ccc(OCCSc3ccncc3)cc2)c(=O)c1Br [TCMDC-135220] | 64.24
53 | COc1ccc2c(c1C1CCN(CCCCNC(=O)c3ccc(-c4ccc(Cl)cn4)cc3)CC1)CCCC2 [TCMDC-138576] | -10.77
54 | CN1CCN(C(C(=O)NCc2cc(Cl)cc(Cl)c2)c2ccc(NC(=O)Nc3ccccc3)cc2)CC1 (stereo not drawn) [TCMDC-135287] | 18.98
55 | COc1ccc(-c2ccc(CNC3Cc4ccccc4C3)cc2)cc1S(=O)(=O)NCCN1CCCC1 [TCMDC-132472] | 95.39
56 | O=C(NCc1ccc(F)cc1)c1cnc(N2CCN(c3ccncc3)CC2)c(Cl)c1 [TCMDC-134627] | -0.3882
57 | O=C(CCc1ccccc1)N[C@H](Cc1c[nH]c2ccccc12)C(=O)N1CCC(NCc2ccc3c(c2)Cc2ccccc2-3)CC1 [TCMDC-135353] | 27.37
58 | O=C(N[C@@H](CC1CCCCC1)C(=O)NCCc1ccc(Cl)c(Cl)c1)c1ccc(O)c(-c2ccc(Cl)c(Cl)c2)c1 [TCMDC-140874] | 30.89
59 | CCN(CC)CCN(CCN(CC)CC)c1ccc(-c2nc3cc(Cl)c(Cl)cc3[nH]2)cc1 [TCMDC-139329] | 70.38
60 | COc1ccc2nccc([C@@H](O)CN3CCC(NC(=O)/C=C/c4cc([N+](=O)[O-])ccc4OC)CC3)c2c1 [TCMDC-141044] | -26.66
61 | O=[N+]([O-])c1cccc(NC(=S)N2CCCN(Cc3ccc(F)cc3F)CC2)c1 [TCMDC-141015] | 78.9
62 | O=C(/C=C/c1ccc(Cl)c(Cl)c1)NCCCCCN1CCC(NC(=O)Nc2ccccc2F)CC1 [TCMDC-139386] | -2.666
63 | N=C(N)NN=CC(=O)Nc1ccc(Cl)cc1 [TCMDC-137472] | 9.695
